ELG1 genotox – qHTS screen for small molecules that induce genotoxicity in human embryonic kidney (HEK293T) cells expressing luciferase-tagged ELG1; HEK293T ELG1-luciferase reporter, luminescence, 16 h; Potency, µM (highest dose often 46 µM), actives largely listed as activators; hit rate 1.3% among 330,000; AID 504466, 2011; further: nearly all actives have a fitted effect of over 60% in size
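Screening used a luciferase reporter fused to human ELG1 in HEK293T cells. Luminescence was read on a CCD plate imager after 16 hr exposure and 30 min ONE-Glo incubation.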
SMN2 splice up – qHTS Assay for Enhancers of SMN2 Splice Variant Expression; HEK293 SMN2-luciferase splicing reporter, luminescence, 30-36 h; Potency, µM (doses to about 46.1 µM), actives largely listed as activators; hit rate 2.8% among 210,000; further: nearly all actives have a fitted effect of over 55% in size
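HEK293 cells carry an SMN2 minigene-luciferase reporter in which exon 7 inclusion puts luciferase in frame. Cells were seeded at 2000 cells/well, attached for 10-12 hours, then exposed to compounds for 30-36 hours at 37C before ONE-Glo luminescence.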
Rab9 promoter act – qHTS Assay for Rab9 Promoter Activators. Huh7 Rab9 promoter-luciferase reporter, luminescence, 24 h. Potency, µM (top dose mostly 9.22 µM), most hits filed as activators. hit rate 2.8% among 320,000. AID 485297, 2010; further: nearly all actives have a fitted effect of over 60% in size
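Quantitative HTS format; Huh7 Rab9-luciferase reporter cells (1500/well) receive compound 2 h post-plating, incubate 24 h at 37 °C, then get luciferase reagent for 10 min before luminescence reading.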
Luc counter – Counterscreen for Luciferase (Kinase-Glo TM) Inhibition. hit rate 0.28% among 200,000. Potency, µM (top dose mostly 38.3 µM), usual class: inhibitors. Kinase-Glo luciferase, ATP luminescence, 8 min. Luciferin 4-monooxygenase (Photuris pensylvanica), Q27757; further: nearly all actives have a fitted effect of over 60% in size
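Recombinant Kinase-Glo luciferase, 10 uM ATP (linear range), luciferin; imidazole pH 7.2 / KCl / MgCl2 / Tween / BSA buffer; 8 min RT; luminescence.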
FLuc modulator – qHTS profiling assay for firefly luciferase inhibitor/activator using purifed enzyme and Km concentrations of substrates (counterscreen for miR-21 project). Potency, µM (titrated, usually from 57.5 µM), actives largely listed as inhibitors. hit rate 6.9% among 360,000. purified FLuc, Km substrates, luminescence inhibition; further: nearly all actives have a fitted effect of over 55% in size
Target sequence (P08659 whole entry, looked up): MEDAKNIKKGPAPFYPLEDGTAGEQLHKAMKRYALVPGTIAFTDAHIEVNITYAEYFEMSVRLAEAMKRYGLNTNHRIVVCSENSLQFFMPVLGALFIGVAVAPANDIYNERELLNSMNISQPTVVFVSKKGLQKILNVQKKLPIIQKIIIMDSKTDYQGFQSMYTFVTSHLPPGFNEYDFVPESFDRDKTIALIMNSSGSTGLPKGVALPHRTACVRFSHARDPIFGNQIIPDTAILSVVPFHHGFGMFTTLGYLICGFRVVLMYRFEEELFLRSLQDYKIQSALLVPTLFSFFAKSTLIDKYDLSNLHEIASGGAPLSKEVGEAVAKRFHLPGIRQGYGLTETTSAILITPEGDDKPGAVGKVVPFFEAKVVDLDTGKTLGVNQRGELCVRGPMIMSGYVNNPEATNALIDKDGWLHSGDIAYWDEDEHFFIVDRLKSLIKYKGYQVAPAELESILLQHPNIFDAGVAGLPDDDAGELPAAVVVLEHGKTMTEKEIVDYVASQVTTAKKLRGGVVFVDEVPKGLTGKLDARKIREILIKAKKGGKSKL
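Purified P. pyralis luciferase, 10 nM final, with Km-level 10 uM D-luciferin and 10 uM ATP in 50 mM Tris acetate pH 7.5, 10 mM Mg acetate, 0.01% Tween-20, 0.05% BSA; 6-point qHTS titration about 60 µM downward; luminescence read.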
NPC1 promoter act – qHTS Assay for NPC1 Promoter Activators; Huh7 NPC1 promoter luciferase reporter, 24 h; AID 485313, 2010; hit rate 2.4% among 320,000; Potency, µM (doses to about 9.22 µM), usual class: activators; further: nearly all actives have a fitted effect of over 60% in size
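Compounds in DMSO were transferred onto Huh7 NPC1-luciferase reporter cells pre-incubated 2 h; after 24 h at 37 °C, Amplite reagent was dispensed and luminescence recorded 10 min later.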
Numbers stand for hits; n = inactive; u = inconclusive; x = not tested or not shown; [ ] = remark or other dose. This is a sample that favours compounds with a hit; in the whole collection about 7.3% have one here. The call rests on the fitted dose curve; in most records, active means well fitted curve in the direction sought with a large enough effect; inconclusive means small, poorly fitted or top-dose-only effect, or another doubt; inactive means no such curve, though single readings can be large; an effect the other way counts as inactive or inconclusive.

SMILES	ELG1 genotox	SMN2 splice up	Rab9 promoter act	Luc counter	FLuc modulator	NPC1 promoter act
CN(C)c1ccc(N=Cc2nc(-c3ccccc3)oc2OC(=O)c2cccc(Br)c2)cc1	u	15.8µM	n	n	u	u
COc1ccc(CNc2cc(-c3ccc(OC)cc3)nc3nncn23)cc1	x	n	x	x	n	x
Cc1nn(CC2CCCCC2)c(N)c1-c1ccccc1	u	n	u	n	17µM	n
Cc1ccc(S(=O)(=O)c2ncccc2N)cc1	n	x	n[1.84 µM]	x	n	n
CC(=O)c1ccc(OC(=O)c2cccs2)cc1	n	n	n	n	12µM	n
O=S(=O)(c1ccc(-c2csc(=Nc3ccc(OC(F)(F)Cl)cc3)n2CCCO)cc1)N1CCCC1	x	n	x	x	n	x
COC(=O)c1cccc(NC(=O)Cc2coc3cc(OC)ccc23)c1	n	n	u	n	17µM	n
O=C1C[C@H]2C(=O)[C@@H]1[C@@H](C(=O)O)[C@H]2C(=O)O	x	n[9.22 µM]	x	n[7.66 µM]	x	x
O=C(N/N=C/c1cccs1)c1cc(-c2ccc3ccccc3c2)n[nH]1	n	n	n	n	n	n
Cc1cc(C)nc(Nc2nc3ccccc3o2)n1	n	x	n	x	n	n
Cn1ccc(C(=O)Nc2ccc(Br)cc2Br)n1	4.6µM	5µM	3.2µM	n	3µM	3.5µM
COc1ccc(Nc2ncnc3c2cnn3-c2ccc(C)cc2)cc1Cl	x	x	x	x	24µM	x
S=C(NCc1ccco1)Nc1ccc(Br)cc1Cl	u	n	u	n	26.9µM	n
CC(=O)Cc1nsc(Nc2ccc3c(c2)OCCO3)n1	u	13µM	4µM	n	24µM	3.5µM
CCCCSc1nsc(NC(C)=O)n1	u	17.8µM	1.41µM	n	10.7µM	2.24µM
COc1ccc(F)cc1S(=O)(=O)Nc1cccc(-c2ccc(N3CCC(C)CC3)nn2)c1	x	x	x	x	5.36µM	x
CCOc1ccc(NC(=O)c2cc(-c3ccc(C)c(F)c3)on2)c([N+](=O)[O-])c1	x	x	x	x	n	x
Cc1cccc(OCc2nnc(-c3ccccc3)o2)c1	x	n	x	x	u	x
COc1cc(Cl)ccc1OCc1cc(C(=O)NCC(C)(C)N2CCOCC2)no1	n	x	n	x	15µM	n
O=C(COc1cccnc1[N+](=O)[O-])N1CCc2ccccc21	n	n	n	n	n	n
CCOC(=O)c1scc(-c2ccc(C)cc2)c1S(=O)(=O)N1CCN(c2ccccc2)CC1	x	x	x	x	n	x
CNC(=O)C1CCC(Cn2c(=O)c3sccc3n(CC(=O)Nc3cc(C)cc(C)c3)c2=O)CC1 (configuration not stated)	x	x	x	x	n	x
COc1cc(/C=C/c2cc(C(=O)O)c3ccccc3n2)cc(OC)c1O	n	n	n	n	9.5µM	n
CCc1ccc(NC(=O)NCCc2c(C)nn(C)c2C)cc1	x	x	x	x	n	x
O=C(Nc1nc2ccccc2[nH]1)C12CC3CC(CC(C3)C1)C2	u	14µM	2.8µM	n	3.4µM	2µM
SMILES	ELG1 genotox	SMN2 splice up	Rab9 promoter act	Luc counter	FLuc modulator	NPC1 promoter act
COc1cc(S(=O)(=O)NCCc2c(C)[nH]c3ccccc23)c(C)cc1C	x	n	x	x	n	x
O=C(N/N=C/c1ccccn1)c1cc(-c2ccccc2Cl)n[nH]1	n	n	n	n	24µM	n
CCCCc1nc2c(c3c1C[C@H](C)OC3)CN(C(=O)c1cc(I)ccc1F)CC2	x	n[9.22 µM]	x	n[7.66 µM]	x	x
CCN1CCN(c2cc(C)c3cc(NC(=O)/C=C/c4ccc(OCCC(C)C)cc4)ccc3n2)CC1	x	n	x	x	n	x
Cc1cccc(-n2c(C)cc(/C=C3/C(=N)N4C(c5ccccc5)=CSC4=NC3=O)c2C)c1	n	n	n	n	n	n
CCCCNC(=O)C1CCC(Cn2c(=O)c3sccc3n(Cc3ccccc3)c2=O)CC1 (configuration not stated)	x	x	x	x	n	x

Compound activity: PubChem, National Center for Advancing Translational Sciences (NCATS)
